Results taken from PubChem BioAssay (Tox21).
Values joined by “and” are separate entries in the source; they are usually repeats but may differ in a detail not shown here. Identical values can stand only once. Inconclusive results are not listed. Where a call stands in place of a potency, no number is given. A number with no mark means an inactive call. Active and inactive are the calls of the source. The call rests on the fitted dose curve; in most records, active means well fitted cell-killing curve with a large enough effect in the repeat runs; inconclusive means weak or mixed curves, or effect the other way; inactive means flat fitted curve, though single readings scatter.

How the values were obtained:
[1] = cAMP Responsive Elements (CRE) small molecule antagonists, cell-based qHTS assay: qHTS cell viability counter screen (AID 2060913); further: nearly all actives have a fitted effect of over 40% in size
Summary of the method: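 Viability of NKH477-stimulated (0.25 uM final) CRE-bla HEK293T cells is measured by CellTiter-Glo luminescence following 3 hrs compound exposure at 37 C.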

[2] = cAMP Responsive Elements (CRE) small molecule agonists, cell-based qHTS assay: qHTS cell viability counter screen (AID 2060914); further: nearly all actives have a fitted effect of over 50% in size
Summary of the method: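 Luminescence read-out (CellTiter-Glo, 30 min RT) of ATP-based viability in CRE-bla HEK 293T cells, run in the same wells as the β-lactamase reporter assay after 3 h compound treatment at 37 °C.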
Potency means the concentration at half of the fitted maximal effect.

COc1ccc(O)cc1
Potency [1]: inactive
Potency [2]: inactive

C[n+]1cc2c3c(ccc2c2ccc4cc5c(cc4c21)OCO5)OCO3
Potency [1]: 3.66 µM (active)
Potency [2]: 3.26 µM (active)

CCCCCCCCCCCCCCCC
Potency [1]: inactive
Potency [2]: inactive

Cc1ccc([N+](=O)[O-])cc1Cl
Potency [1]: inactive
Potency [2]: inactive

CO[C@H]1C=CO[C@@]2(C)Oc3c(C)c(O)c4c(O)c(c5c(c4c3C2=O)=NC2(CCN(CC(C)C)CC2)N=5)NC(=O)/C(C)=C\C=C/[C@H](C)[C@H](O)[C@@H](C)[C@@H](O)[C@@H](C)[C@H](OC(C)=O)[C@@H]1C
Potency [1]: inactive
Potency [2]: inactive

O=S1(=O)CC=CC1
Potency [1]: inactive
Potency [2]: inactive

C=C(C)C(=O)OCCN(C)C
Potency [1]: inactive
Potency [2]: inactive

CC(C)=C1CC[C@@H](C)CC1=O
Potency [1]: inactive
Potency [2]: inactive

CCCOCCOCCOCCO
Potency [1]: inactive
Potency [2]: inactive

C=C1C[C@H]2[C@@H]3C=C(C)C4=CC(=O)CC[C@]4(C)[C@H]3CC[C@]2(C)[C@@]1(OC(C)=O)C(C)=O
Potency [1]: inactive
Potency [2]: inactive

COc1ncnc(NS(=O)(=O)c2ccc(N)cc2)c1OC
Potency [1]: inactive
Potency [2]: inactive

CC12CCCC=C1C(=O)OC2=O (configuration not stated)
Potency [1]: inactive
Potency [2]: inactive

Nc1ccn(C2CO[C@H](CO)O2)c(=O)n1 (some centres not stated)
Potency [1]: inactive
Potency [2]: inactive

O=C(O)c1ccco1
Potency [1]: inactive
Potency [2]: inactive

O=C(Oc1ccccc1)c1ccc2ccccc2c1O
Potency [1]: inactive
Potency [2]: inactive

Oc1cc2c(cc1O)[C@H]1c3ccc(O)c(O)c3OC[C@@]1(O)C2
Potency [1]: inactive
Potency [2]: inactive

Cc1cc(C)c(N)cc1C
Potency [1]: inactive
Potency [2]: inactive

Cc1ccc(C(C)(C)C)c(O)c1
Potency [1]: inactive
Potency [2]: inactive

CC(=O)OC[C@H]1O[C@@H](OC(C)=O)[C@H](OC(C)=O)[C@@H]1OC(C)=O
Potency [1]: inactive
Potency [2]: inactive

CCC=CC#N
Potency [1]: inactive
Potency [2]: inactive

CCN(CCC#N)c1ccccc1
Potency [1]: inactive
Potency [2]: inactive

CC(N=C(NC#N)Nc1ccncc1)C(C)(C)C (configuration not stated)
Potency [1]: inactive
Potency [2]: inactive

COc1ccc(-c2cc(=S)ss2)cc1
Potency [1]: inactive
Potency [2]: inactive

CC(O)CNCC(C)O (configuration not stated)
Potency [1]: inactive
Potency [2]: inactive

CCCCCCCCCCCC[N+](C)(C)CC(=O)[O-]
Potency [1]: inactive
Potency [2]: inactive

O=C(O)Cc1ccccc1Oc1ccc(Cl)cc1Cl
Potency [1]: inactive
Potency [2]: inactive

Cc1ccccc1C=O
Potency [1]: inactive
Potency [2]: inactive

CC(C)c1cccc(C(C)C)c1N
Potency [1]: inactive
Potency [2]: inactive

C=C(C)c1cccc(C(C)(C)N=C=O)c1
Potency [1]: inactive
Potency [2]: inactive

O=C(OCCCCCCOC(=O)c1ccccc1)c1ccccc1
Potency [1]: inactive
Potency [2]: inactive

CC(C)CC(O)Cc1ccccc1 (configuration not stated)
Potency [1]: inactive
Potency [2]: inactive

CCOB(OCC)OCC
Potency [1]: inactive
Potency [2]: inactive

O=C1OC2(c3ccc(O)cc3Oc3cc(O)ccc32)c2ccccc21
Potency [1]: inactive
Potency [2]: inactive

CC(=O)OCCC(C)CC(C)(C)C (configuration not stated)
Potency [1]: inactive
Potency [2]: inactive

CC(=O)NC(Cc1ccccc1)C(=O)O (configuration not stated)
Potency [1]: inactive
Potency [2]: inactive

Cc1ccc(S(=O)(=O)O)cc1
Potency [1]: inactive
Potency [2]: inactive

O=c1c2ccccc2nnn1CCl
Potency [1]: inactive
Potency [2]: inactive

C[C@H]1[C@H]2CC[C@H]3[C@@H]4CC=C5C[C@@H](N(C)C)CC[C@]5(C)[C@H]4CC[C@]23CN1C
Potency [1]: inactive
Potency [2]: inactive

COC(=O)CCS
Potency [1]: inactive
Potency [2]: inactive

CCCCCCCCCC(C)C=O (configuration not stated)
Potency [1]: inactive
Potency [2]: inactive

Cc1ccc(CCn2c3c(c4cc(Cl)ccc42)CN(C)CC3)cn1
Potency [1]: inactive
Potency [2]: inactive

CCCCCCCCS
Potency [1]: inactive
Potency [2]: inactive

Cc1ccnc(NS(=O)(=O)c2ccc(N)cc2)n1
Potency [1]: inactive
Potency [2]: inactive

CC(C)CCCCCCOC(=O)CCCCC(=O)OCCCCCCC(C)C
Potency [1]: inactive
Potency [2]: inactive

Cc1ccnc2ccccc12
Potency [1]: inactive
Potency [2]: inactive

Nc1ccc(C(=O)O)c(O)c1
Potency [1]: inactive
Potency [2]: inactive

CCCCC(CC)COC(=O)COc1ccc(Cl)cc1Cl (configuration not stated)
Potency [1]: inactive
Potency [2]: inactive

CC1COc2ccccc2N1C(=O)C(Cl)Cl (configuration not stated)
Potency [1]: inactive
Potency [2]: inactive

Oc1ccc(C(O)CNCCCCCCNCC(O)c2ccc(O)c(O)c2)cc1O (configuration not stated)
Potency [1]: inactive
Potency [2]: inactive

CCCCCCCCOc1ccccc1C(=O)Nc1ccc(C(=O)OCC[N+](C)(CC)CC)cc1
Potency [1]: inactive
Potency [2]: inactive

CN1C(CCl)Nc2cc(Cl)c(S(N)(=O)=O)cc2S1(=O)=O (configuration not stated)
Potency [1]: inactive
Potency [2]: inactive

C[C@]12CCC(=O)C=C1[C@@H]1C[C@@H]1[C@H]1[C@@H]3[C@@H]4C[C@@H]4[C@@]4(CCC(=O)O4)[C@@]3(C)CC[C@@H]12
Potency [1]: inactive
Potency [2]: inactive

CN(C)CCOC(=O)C(c1ccccc1)C1(O)CCCC1 (configuration not stated)
Potency [1]: inactive
Potency [2]: inactive

Nc1ccccc1N
Potency [1]: inactive
Potency [2]: inactive

CC(=O)Nc1ccc(OCCOCCOc2ccc(NC(C)=O)cc2)cc1
Potency [1]: inactive
Potency [2]: inactive

CCCCCCCCCCCCc1ccccc1O
Potency [1]: 53.8 µM (active) and 32 µM (active)
Potency [2]: 60.3 µM (active) and 54.5 µM (active)

O=C(CCCN1CCC(O)(c2ccc(Cl)cc2)CC1)c1ccc(F)cc1
Potency [1]: inactive
Potency [2]: inactive

O=Nc1ccc(O)cc1
Potency [1]: inactive
Potency [2]: inactive

Cc1ccc(C#N)cc1
Potency [1]: inactive
Potency [2]: inactive

CCCC(=O)OC/C=C(\C)CCC=C(C)C
Potency [1]: inactive
Potency [2]: inactive

CCCCCCCCCCCCCCCCO
Potency [1]: inactive
Potency [2]: inactive

NC(=O)Nc1ccc(Cl)c(Cl)c1
Potency [1]: inactive
Potency [2]: inactive

CCC/C=C/C=O
Potency [1]: inactive
Potency [2]: inactive

Nc1ncnc2c1ncn2Cc1c(F)cccc1Cl
Potency [1]: inactive
Potency [2]: inactive

COc1ccc(Nc2ccccc2)c(C)c1
Potency [1]: inactive
Potency [2]: inactive

CCCCNc1cc(C(=O)O)cc(S(N)(=O)=O)c1Oc1ccccc1
Potency [1]: inactive
Potency [2]: inactive

Nc1ccc(Cl)cc1[N+](=O)[O-]
Potency [1]: inactive
Potency [2]: inactive

C=CCSCC1Nc2cc(Cl)c(S(N)(=O)=O)cc2S(=O)(=O)N1 (configuration not stated)
Potency [1]: inactive
Potency [2]: inactive

COCCCN
Potency [1]: inactive
Potency [2]: inactive

COc1ccccc1N1CCN(CCCNc2cc(=O)n(C)c(=O)n2C)CC1
Potency [1]: inactive
Potency [2]: inactive

CCCCCCOC(=O)CCCCC(=O)OCCCCCC
Potency [1]: inactive
Potency [2]: inactive

O=C(c1ccc(O)cc1)c1ccc(O)cc1O
Potency [1]: inactive
Potency [2]: inactive

Nc1ccc(S(=O)(=O)O)c(N)c1
Potency [1]: inactive
Potency [2]: inactive

Cc1ncsc1CCO
Potency [1]: inactive
Potency [2]: inactive

O=C1CCCCCCCCCCCCCCCO1
Potency [1]: inactive
Potency [2]: inactive

COc1cc(/C=C/C(N)=O)cc(OC)c1OC
Potency [1]: inactive
Potency [2]: inactive

COc1ccccc1Oc1c(NS(=O)(=O)c2ccc(C(C)(C)C)cc2)nc(-c2ncccn2)nc1OCCO
Potency [1]: inactive
Potency [2]: inactive

NC(=O)C(=O)N/N=C/c1ccc([N+](=O)[O-])o1
Potency [1]: inactive
Potency [2]: inactive

CCCC(CC)CCCCCCCN (configuration not stated)
Potency [1]: inactive
Potency [2]: inactive

Cn1c([N+](=O)[O-])cnc1COC(N)=O
Potency [1]: inactive
Potency [2]: inactive

CNNCc1ccc(C(=O)NC(C)C)cc1
Potency [1]: inactive
Potency [2]: inactive

O=C(O)c1cc(C(=O)O)c(C(=O)O)cc1C(=O)O
Potency [1]: inactive
Potency [2]: inactive

CCCC(=O)C(=O)O
Potency [1]: inactive
Potency [2]: inactive

Cn1cnc([N+](=O)[O-])c1Sc1ncnc2nc[nH]c12
Potency [1]: inactive
Potency [2]: inactive

COc1ccc(-n2nc(CCC(=O)N(C)O)cc2-c2ccc(Cl)cc2)cc1
Potency [1]: inactive
Potency [2]: inactive

CCc1c(C(=O)O)c(=O)cnn1-c1ccc(Cl)cc1
Potency [1]: inactive
Potency [2]: inactive

On1ccccc1=S
Potency [1]: 9.59 µM (active)
Potency [2]: inactive

[O-][n+]1ccccc1SSc1cccc[n+]1[O-]
Potency [1]: 0.461 µM (active)
activity change, negative = cytotoxicity [2]: -16.6% [at 18.9 µM]

CCO[Si](CCCSSSSCCC[Si](OCC)(OCC)OCC)(OCC)OCC
Potency [1]: inactive
Potency [2]: inactive

S=P(N1CC1)(N1CC1)N1CC1
Potency [1]: inactive
Potency [2]: inactive

CN(C)CC[C@@H](c1ccc(Br)cc1)c1ccccn1
Potency [1]: inactive
Potency [2]: inactive

CC(=O)OCC(=O)[C@@]1(OC(C)=O)[C@@H](C)C[C@H]2[C@@H]3C[C@H](F)C4=CC(=O)C=C[C@]4(C)[C@@]3(F)[C@@H](O)C[C@@]21C
Potency [1]: inactive
Potency [2]: inactive

CC(C)NCC(O)c1ccc2ccccc2c1 (configuration not stated)
Potency [1]: inactive
Potency [2]: inactive

CC1COc2ccccc2N1 (configuration not stated)
Potency [1]: inactive
Potency [2]: inactive

COc1cc(C)ccc1O
Potency [1]: inactive
Potency [2]: inactive

Nc1ccc2cc(S(=O)(=O)O)ccc2c1
Potency [1]: inactive
Potency [2]: inactive

CCCOCCC
Potency [1]: inactive
Potency [2]: inactive

CC1OC1C1CCC2(C)OC2C1 (configuration not stated)
Potency [1]: inactive
Potency [2]: inactive

CC1=C(C(=O)O)N2C(=O)[C@@H](NC(=O)[C@H](N)c3ccc(O)cc3)[C@H]2SC1
Potency [1]: inactive
Potency [2]: inactive

CC1=NN(c2ccc(S(=O)(=O)O)cc2)C(=O)C1N=Nc1ccccc1 (configuration not stated)
Potency [1]: inactive
Potency [2]: inactive

Cc1ccc(C(=O)O)cc1
Potency [1]: inactive
Potency [2]: inactive

O=C1OC(=O)c2c(Br)c(Br)c(Br)c(Br)c21
Potency [1]: inactive
Potency [2]: inactive

NC(=O)C1(N2CCCCC2)CCN(CCCC(=O)c2ccc(F)cc2)CC1
Potency [1]: inactive
Potency [2]: inactive

O=C[O][Al]([O]C=O)[O]C=O
Potency [1]: inactive
Potency [2]: inactive

Cn1cnc2ncnc(N)c21
Potency [1]: inactive
Potency [2]: inactive

CS(C)(=O)=O
Potency [1]: inactive
Potency [2]: inactive

Fc1ccc(Br)cc1
Potency [1]: inactive
Potency [2]: inactive

CCN[C@H]1CN(CCCOC)S(=O)(=O)c2sc(S(N)(=O)=O)cc21
Potency [1]: inactive
Potency [2]: inactive

C=CCCCCCCCCOC(C)=O
Potency [1]: inactive
Potency [2]: inactive

CC(C)CCCO
Potency [1]: inactive
Potency [2]: inactive

CC(C)COC(=O)CCCCC(=O)OCC(C)C
Potency [1]: inactive
Potency [2]: inactive

CC[C@@H]1C[C@H](N(Cc2cc(C(F)(F)F)cc(C(F)(F)F)c2)C(C)=O)c2cc(C(F)(F)F)ccc2N1C(=O)OC(C)C
Potency [1]: inactive
Potency [2]: inactive

Brc1cc(-c2ccc(Br)c(Br)c2Br)cc(Br)c1Br
Potency [1]: inactive
Potency [2]: inactive

CC(C)(C)C1=CC(=O)C(C(C)(C)C)=CC1=O
Potency [1]: inactive
Potency [2]: inactive

O=Nc1ccc(NO)cc1
Potency [1]: inactive
Potency [2]: inactive

O=c1[nH]c(=O)n([C@H]2O[C@H](CO)[C@@H](O)[C@@H]2O)cc1/C=C\Br
Potency [1]: inactive
Potency [2]: inactive
